# ± gives the standard deviation of the averaged measurements. About 5,400 targets were measured; listed, in parts, are those with the largest changes and a random draw of the rest.
# Compound: Nc1nc2c(ncn2[C@@H]2O[C@H](COP(=O)(O)OP(=O)(O)OP(=O)(O)O)[C@@H](O)[C@H]2O)c(=O)[nH]1 [guanosine triphosphate]
# Assay: NP40-soluble protein abundance relative to vehicle (solubility fold change) (ratio); higher = more soluble protein in presence of GTP
# Details: concentration: 0.1mM
# Outline: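 Each value is a fold change relative to the detergent-processed vehicle, calculated per replicate from vsn-normalised intensities. Jurkat crude lysate received eight concentrations (0.1 to 10 mM) for 10 min at room temperature and 3 min at 37 °C, then was solubilised in 0.8% NP40 with benzonase (60 min, 4 °C). The ultracentrifuged supernatant was TMT-labelled and run by LC-MS/MS in three independent experiments.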
# Chain of UniProt Q96HS1 (Q96HS1 whole entry): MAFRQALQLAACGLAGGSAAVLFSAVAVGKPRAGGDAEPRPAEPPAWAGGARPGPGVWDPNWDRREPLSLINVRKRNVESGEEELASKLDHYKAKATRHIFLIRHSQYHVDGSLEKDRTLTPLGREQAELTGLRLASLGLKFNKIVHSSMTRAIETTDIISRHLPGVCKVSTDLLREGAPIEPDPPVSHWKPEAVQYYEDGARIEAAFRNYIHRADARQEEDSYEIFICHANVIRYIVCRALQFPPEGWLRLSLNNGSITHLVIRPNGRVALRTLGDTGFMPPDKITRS
# Chain of UniProt Q9H6E4 (Q9H6E4 whole entry): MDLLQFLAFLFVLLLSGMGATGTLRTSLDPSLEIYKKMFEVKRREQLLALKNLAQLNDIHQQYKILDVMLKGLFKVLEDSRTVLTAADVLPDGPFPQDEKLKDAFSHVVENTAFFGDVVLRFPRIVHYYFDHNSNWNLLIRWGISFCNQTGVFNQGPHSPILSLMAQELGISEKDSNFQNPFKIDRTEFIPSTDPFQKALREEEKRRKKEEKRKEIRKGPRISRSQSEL
# Chain of UniProt Q9BTY7 (Q9BTY7 whole entry): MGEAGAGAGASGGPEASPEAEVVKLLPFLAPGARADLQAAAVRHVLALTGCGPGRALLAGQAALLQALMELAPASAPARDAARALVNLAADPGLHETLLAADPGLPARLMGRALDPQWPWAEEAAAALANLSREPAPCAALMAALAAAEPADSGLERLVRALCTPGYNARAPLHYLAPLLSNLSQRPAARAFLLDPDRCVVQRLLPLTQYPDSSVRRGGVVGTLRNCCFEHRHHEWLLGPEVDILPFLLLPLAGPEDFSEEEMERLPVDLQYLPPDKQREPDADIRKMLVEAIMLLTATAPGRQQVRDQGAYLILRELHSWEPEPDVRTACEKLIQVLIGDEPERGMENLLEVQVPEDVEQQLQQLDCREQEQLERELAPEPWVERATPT
# Chain of UniProt Q96T23 (Q96T23 whole entry): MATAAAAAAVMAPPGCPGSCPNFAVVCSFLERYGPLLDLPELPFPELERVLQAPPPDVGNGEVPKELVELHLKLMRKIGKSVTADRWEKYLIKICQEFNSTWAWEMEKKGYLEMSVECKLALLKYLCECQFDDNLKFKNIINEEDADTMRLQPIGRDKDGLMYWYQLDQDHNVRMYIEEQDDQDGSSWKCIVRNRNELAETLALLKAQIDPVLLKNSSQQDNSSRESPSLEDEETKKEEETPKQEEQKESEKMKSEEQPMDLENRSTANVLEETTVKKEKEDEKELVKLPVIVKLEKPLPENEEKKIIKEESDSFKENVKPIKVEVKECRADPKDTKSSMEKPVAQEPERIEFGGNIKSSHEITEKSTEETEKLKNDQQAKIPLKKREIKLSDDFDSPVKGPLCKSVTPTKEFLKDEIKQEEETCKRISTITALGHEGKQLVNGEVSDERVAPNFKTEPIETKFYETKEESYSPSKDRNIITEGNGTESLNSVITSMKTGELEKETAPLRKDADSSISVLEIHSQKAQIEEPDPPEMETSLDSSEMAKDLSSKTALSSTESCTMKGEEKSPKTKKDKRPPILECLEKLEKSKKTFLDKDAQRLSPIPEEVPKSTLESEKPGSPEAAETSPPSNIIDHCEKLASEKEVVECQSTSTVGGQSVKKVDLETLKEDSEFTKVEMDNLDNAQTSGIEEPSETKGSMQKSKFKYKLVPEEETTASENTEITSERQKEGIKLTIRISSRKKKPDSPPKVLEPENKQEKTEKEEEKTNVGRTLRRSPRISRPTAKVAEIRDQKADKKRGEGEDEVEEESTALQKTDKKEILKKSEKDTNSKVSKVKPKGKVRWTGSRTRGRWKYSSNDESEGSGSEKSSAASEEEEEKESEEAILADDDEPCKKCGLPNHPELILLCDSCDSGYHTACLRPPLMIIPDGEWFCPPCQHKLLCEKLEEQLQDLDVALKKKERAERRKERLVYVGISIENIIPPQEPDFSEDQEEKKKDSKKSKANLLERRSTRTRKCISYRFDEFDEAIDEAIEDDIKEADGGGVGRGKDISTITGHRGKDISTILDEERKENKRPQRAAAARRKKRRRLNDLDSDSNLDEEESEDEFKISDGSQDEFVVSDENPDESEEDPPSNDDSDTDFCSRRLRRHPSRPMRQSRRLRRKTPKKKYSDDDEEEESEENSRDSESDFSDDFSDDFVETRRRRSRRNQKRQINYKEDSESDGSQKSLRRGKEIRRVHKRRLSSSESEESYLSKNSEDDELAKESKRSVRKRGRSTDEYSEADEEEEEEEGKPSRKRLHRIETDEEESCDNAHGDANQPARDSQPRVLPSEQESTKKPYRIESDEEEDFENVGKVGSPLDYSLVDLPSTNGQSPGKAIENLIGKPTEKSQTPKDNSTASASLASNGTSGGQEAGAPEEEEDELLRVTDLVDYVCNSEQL
# Chain of UniProt Q9NVP1 (Q9NVP1 whole entry): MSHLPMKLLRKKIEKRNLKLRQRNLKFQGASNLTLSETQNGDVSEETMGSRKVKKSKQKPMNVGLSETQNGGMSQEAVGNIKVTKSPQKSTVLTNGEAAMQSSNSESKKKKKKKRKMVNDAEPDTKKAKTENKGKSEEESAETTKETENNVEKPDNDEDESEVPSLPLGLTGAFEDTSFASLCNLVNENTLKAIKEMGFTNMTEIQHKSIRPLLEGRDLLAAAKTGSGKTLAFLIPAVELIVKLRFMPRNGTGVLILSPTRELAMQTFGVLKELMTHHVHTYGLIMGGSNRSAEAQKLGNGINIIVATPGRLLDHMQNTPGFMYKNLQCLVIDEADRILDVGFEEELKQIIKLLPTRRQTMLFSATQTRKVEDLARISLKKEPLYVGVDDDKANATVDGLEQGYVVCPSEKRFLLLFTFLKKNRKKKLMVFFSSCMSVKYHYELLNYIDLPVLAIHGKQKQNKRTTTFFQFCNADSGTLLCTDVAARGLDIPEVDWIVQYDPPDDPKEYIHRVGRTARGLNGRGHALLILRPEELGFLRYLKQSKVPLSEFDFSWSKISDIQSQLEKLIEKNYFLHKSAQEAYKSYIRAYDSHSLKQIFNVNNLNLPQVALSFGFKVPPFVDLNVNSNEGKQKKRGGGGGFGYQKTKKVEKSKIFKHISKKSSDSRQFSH
# Chain of UniProt Q9Y5J1 (Q9Y5J1 whole entry): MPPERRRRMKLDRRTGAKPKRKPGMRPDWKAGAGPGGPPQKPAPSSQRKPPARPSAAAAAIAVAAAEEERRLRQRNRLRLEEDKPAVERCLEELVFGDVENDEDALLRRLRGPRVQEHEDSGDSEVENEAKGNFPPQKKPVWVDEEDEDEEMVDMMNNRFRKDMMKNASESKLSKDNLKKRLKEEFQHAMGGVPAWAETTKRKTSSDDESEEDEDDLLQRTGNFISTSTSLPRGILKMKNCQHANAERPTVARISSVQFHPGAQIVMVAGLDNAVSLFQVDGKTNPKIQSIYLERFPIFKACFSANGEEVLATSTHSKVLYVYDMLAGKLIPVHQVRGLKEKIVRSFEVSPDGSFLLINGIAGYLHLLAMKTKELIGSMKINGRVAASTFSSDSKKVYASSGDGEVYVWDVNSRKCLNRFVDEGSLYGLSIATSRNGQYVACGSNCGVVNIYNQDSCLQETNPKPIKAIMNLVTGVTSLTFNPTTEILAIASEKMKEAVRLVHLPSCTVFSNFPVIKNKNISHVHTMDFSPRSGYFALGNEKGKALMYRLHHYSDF
# Chain of UniProt Q969P0 (Q969P0 whole entry): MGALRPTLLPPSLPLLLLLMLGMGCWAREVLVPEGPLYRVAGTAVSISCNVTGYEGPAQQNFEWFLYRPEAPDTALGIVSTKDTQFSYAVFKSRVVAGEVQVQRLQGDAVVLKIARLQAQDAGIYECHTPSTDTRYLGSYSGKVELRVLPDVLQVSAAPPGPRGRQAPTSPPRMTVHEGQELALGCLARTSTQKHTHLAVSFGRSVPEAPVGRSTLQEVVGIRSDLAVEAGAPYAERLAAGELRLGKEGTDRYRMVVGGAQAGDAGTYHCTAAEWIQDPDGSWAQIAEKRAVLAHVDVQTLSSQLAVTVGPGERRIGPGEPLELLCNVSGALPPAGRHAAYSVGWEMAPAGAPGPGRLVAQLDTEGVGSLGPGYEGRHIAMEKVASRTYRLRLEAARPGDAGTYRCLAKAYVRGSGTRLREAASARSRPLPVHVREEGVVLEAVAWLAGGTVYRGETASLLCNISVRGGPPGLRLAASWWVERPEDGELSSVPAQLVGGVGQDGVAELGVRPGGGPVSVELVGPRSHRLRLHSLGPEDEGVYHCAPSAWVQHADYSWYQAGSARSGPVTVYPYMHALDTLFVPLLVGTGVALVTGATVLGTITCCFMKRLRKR
# Chain of UniProt Q9NPF5 (Q9NPF5 whole entry): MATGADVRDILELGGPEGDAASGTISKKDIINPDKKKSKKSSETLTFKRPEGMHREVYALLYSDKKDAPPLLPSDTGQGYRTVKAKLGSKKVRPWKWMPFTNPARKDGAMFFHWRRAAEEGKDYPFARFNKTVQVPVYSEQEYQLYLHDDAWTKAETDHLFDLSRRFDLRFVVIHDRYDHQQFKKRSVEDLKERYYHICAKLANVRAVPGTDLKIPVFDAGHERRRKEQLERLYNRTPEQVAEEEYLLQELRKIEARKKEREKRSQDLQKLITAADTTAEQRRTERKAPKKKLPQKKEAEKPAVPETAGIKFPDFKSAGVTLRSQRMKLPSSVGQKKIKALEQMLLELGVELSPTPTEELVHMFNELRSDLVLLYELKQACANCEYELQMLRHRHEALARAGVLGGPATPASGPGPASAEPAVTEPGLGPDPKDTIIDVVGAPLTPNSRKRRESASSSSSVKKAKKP
# Chain of UniProt Q9NX24 (Q9NX24 whole entry): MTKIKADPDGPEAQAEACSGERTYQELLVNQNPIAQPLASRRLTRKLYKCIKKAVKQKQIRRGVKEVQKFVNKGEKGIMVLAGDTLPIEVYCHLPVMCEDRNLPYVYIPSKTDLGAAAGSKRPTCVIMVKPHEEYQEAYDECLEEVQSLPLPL
# Chain of UniProt Q9UII2 (Q9UII2 whole entry): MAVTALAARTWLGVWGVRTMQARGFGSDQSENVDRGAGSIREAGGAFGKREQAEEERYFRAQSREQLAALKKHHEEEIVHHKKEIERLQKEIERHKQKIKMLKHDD
row,Target,NP40-soluble protein abundance
1,UniProt Q99707|Q99707-2,0.997 ± 0.019
2,CCDC134 (UniProt Q9H6E4),0.934 ± 0.071
3,UniProt Q9BX67,1.04 ± 0.013
4,UniProt Q969H8,0.971 ± 0.023
5,UniProt Q9UMX0|Q9UMX0-2,0.999 ± 0.07
6,UniProt Q9Y4P8|Q9Y4P8-4|Q9Y4P8-6,1.04 ± 0.11
7,UniProt Q9NS23|Q9NS23-2|Q9NS23-3|Q9NS23-4|Q9NS23-5,0.978 ± 0.032

# Same assay, conditions: concentration: 0.5mM
row,Target,NP40-soluble protein abundance
1,UTP18 (UniProt Q9Y5J1),1.16 ± 0.12
2,DDX18 (UniProt Q9NVP1),1.11 ± 0.024
3,STUB1 (UniProt Q9UNE7),0.8985 ± 0.0031
4,NCAPG (UniProt Q9BPX3),1.06 ± 0.016
5,UniProt Q96EM0,0.971 ± 0.15
6,XRN2 (UniProt Q9H0D6),0.995 ± 0.027
7,HIRIP3 (UniProt Q9BW71),0.925 ± 0.089
8,X5CMH5 (UniProt Q03519),1.08 ± 0.054
9,PGAM5 (UniProt Q96HS1),1.09 ± 0.073
10,FN3KRP (UniProt Q9HA64),0.991 ± 0.014
11,UniProt Q9UJX5|Q9UJX5-3|Q9UJX5-2,1.24 ± 0.3
12,UniProt Q9Y2A7|Q9Y2A7-2,1.002 ± 0.0081
13,UniProt Q96MT7-2,0.959 ± 0.033
14,UniProt Q969P0|Q969P0-3,1 ± 0.048
15,UniProt Q9UII2,0.972 ± 0.11
16,NHP2 (UniProt Q9NX24),0.942 ± 0.054
17,DMAP1 (UniProt Q9NPF5),1.06 ± 0.059
18,UniProt Q96T23|Q96T23-2,1.09 ± 0.081
19,WDR3 (UniProt Q9UNX4),1.15 ± 0.098
20,UniProt Q9NVI7-2,1.16 ± 0.085
21,UniProt Q9NW08|Q9NW08-2,1.13 ± 0.075
22,UniProt Q9NVK5|Q9NVK5-2,0.945 ± 0.1
23,UniProt Q9BTY7,0.856 ± 0.056
